# Only some compounds are listed: those with a hit (about 0.81% of all), similar ones and a draw of the others.
# NR5A2 inv ag = suppresses constitutive activity of human LRH-1; actives 0.13% (n = 360,000); HEK293T StAR-luciferase reporter, LRH-1 transfected, 24 h; O00482; inhibition, % at 3.6 µM;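 active means inhibition above the mean inhibition of all tested compounds plus 3 SD, cut at about 73% in these data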;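 further: 0% = DMSO wells and 100% = reporter-only cells lacking LRH-1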
# Target sequence (O00482 whole entry, looked up): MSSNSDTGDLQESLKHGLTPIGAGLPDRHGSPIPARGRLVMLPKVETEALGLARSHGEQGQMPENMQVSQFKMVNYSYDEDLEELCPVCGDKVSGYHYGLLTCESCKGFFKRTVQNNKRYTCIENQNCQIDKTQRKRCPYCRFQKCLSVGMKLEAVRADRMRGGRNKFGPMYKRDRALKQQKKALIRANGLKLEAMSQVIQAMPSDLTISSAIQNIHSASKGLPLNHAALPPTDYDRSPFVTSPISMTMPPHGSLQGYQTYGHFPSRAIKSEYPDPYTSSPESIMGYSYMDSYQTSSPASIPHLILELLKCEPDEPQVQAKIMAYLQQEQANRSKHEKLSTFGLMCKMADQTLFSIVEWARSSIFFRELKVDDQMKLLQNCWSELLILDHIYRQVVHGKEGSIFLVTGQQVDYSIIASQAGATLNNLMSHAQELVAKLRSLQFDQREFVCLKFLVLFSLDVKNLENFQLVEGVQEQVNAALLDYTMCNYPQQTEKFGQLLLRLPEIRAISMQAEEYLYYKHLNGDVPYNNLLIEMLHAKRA
# NCOA2 inhibitor = inhibits human steroid receptor coactivator 2 | Q15596 | HEK293 GAL4-SRC2 luciferase reporter, luminescence | inhibition, % at 9 µM | actives 0.17% (n = 370,000) | AID 651957;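 active means inhibition above the mean inhibition of all tested compounds plus 3 SD, set per campaign, cut at about 52% in these data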;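 further: 0% = DMSO treated cells and 100% = cells given Gossypol at 36 µM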
# NCOA1 inh = human NCOA1 inhibition; actives 0.12% (n = 360,000); AID 588354; HEK293 GAL4-SRC1 luciferase reporter, luminescence; inhibition, % at 3.6 µM; Q15788;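 active means inhibition above the campaign mean plus 3 SD, with each screening campaign given its own cutoff, cut at about 60% in these data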;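 further: 0% = DMSO treated cells and 100% = gossypol at 36 µM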
# NCOA3 inh = inhibitors of human steroid receptor coactivator 3 (SRC3); Q9Y6Q9; HEK293 GAL4-SRC3 luciferase reporter, luminescence; inhibition, % at 3.6 µM; actives 0.17% (n = 360,000);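 active means inhibition above a per-campaign cutoff, the mean of all compounds plus 3 SD, cut at about 60% in these data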;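 further: 0% = DMSO-treated cells and 100% = gossypol-treated cells at 36 µM; higher means less SRC3-driven luciferase light from the GAL4 reporter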
# NR2F2 inh = blocks human COUP-TFII nuclear receptor; P24468; HEK293T NGFI-A luciferase reporter, luminescence; inhibition, % at 8.6 µM; actives 0.7% (n = 370,000);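 active means inhibition above a per-plate cutoff, mean inhibition of test wells between control levels plus 3 SD, cut at about 38% in these data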;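 further: cells cotransfected with COUP-TFII expression vector driving the NGFI-A reporter; 0% = median of COUP-TF2 test wells and 100% = reporter-only cells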
# * = called active by the depositor; x = no result given.
SMILES,NR5A2 inv ag,NCOA2 inhibitor,NCOA1 inh,NCOA3 inh,NR2F2 inh
COc1ccc(Nc2ncnc3ccc(Br)cc23)cc1OC,10,x,61*,47,x
CSCC[C@H](NC(=O)c1nn(C)c(=O)c2ccccc12)c1nc2ccccc2[nH]1,3,-24,-7,9,3
COc1ccc2cc3cc(C(=O)Nc4ccc5c(c4)OCCO5)oc3nc2c1,-13,-19,-21,4,-8
CC1=NN(c2nc3ccccc3[nH]2)C(=O)C1Cc1ccccc1 (stereo not drawn),81*,x,51,75*,x
Cc1ccc(C(C)C)c(OCc2ccc(C(=O)N/N=C/c3ccc(O)cc3O)cc2)c1,45,64*,67*,70*,13
CCC1CCCCN1C(=O)c1c(-c2ccccc2)noc1C (stereo not drawn),6,19,-8,-1,19
CCN(CC)CCNc1ccc(C)c2sc3ccc(O)cc3c(=O)c12,39,-27,63*,64*,-89
COc1cccc(C(=O)N2CCN(C(=O)c3cccc4ccccc34)CC2)c1OC,-18,-2,-7,16,6
COc1ccc(Cl)cc1C(=O)Nc1nc2ccccc2[nH]1,-17,54*,-28,-25,29
O=c1[nH]c(=O)n([C@H]2C[C@H](O)[C@@H](CO)O2)cc1C(F)(F)F,-35,-27,77*,65*,4
Cc1ccc(NC(=O)CN(C)C(=O)C2CC(=O)N(Cc3ccccc3)C2)cc1 (stereo not drawn),-34,-13,-32,16,6
Cc1ccc(-c2csc(NC(=O)c3ccc(S(=O)(=O)N4CCc5ccccc54)cc3)n2)cc1,3,-5,-2,-2,12
CC1=NN(c2nc3ccccc3[nH]2)C(=O)/C1=C/N(C)C,-4,x,-15,4,x
CCCC(=O)NC(c1ccc(OC)cc1)c1ccc2cccnc2c1O (stereo not drawn),13,20,20,62*,-13
O=C(NC1CCCCC1)C(c1cccnc1)N(C(=O)CCl)c1cccc(Cl)c1 (stereo not drawn),-27,57*,37,69*,3
Cc1csc(SCC(=O)NCCc2ccc(Cl)cc2Cl)n1,-7,0,8,-2,5
C=CCn1c(SCC(=O)Nc2ccccc2-c2ccccc2)nnc1-c1ccc(Cl)cc1,x,11,x,x,0
COc1ccc(-c2noc(=O)n2Cc2cc(C)ccc2C)cc1,22,24,3,21,24
CC(C)CN1C(=O)[C@@]2(CC(=O)N(C)C2c2ccccc2)c2cc(-n3cc(CCc4ccccc4)nn3)ccc21 (stereo partly drawn),x,8,x,x,-34
CCN(CC)S(=O)(=O)c1cccc(NC(=O)c2cncc(Br)c2)c1,-22,2,11,-8,13
COc1ccc(CNc2ncc(-c3ccc(F)cc3)n2C)c2ccccc12,-15,82*,26,14,5
CCCCCCCCCn1c2c(c(=N)c3c1CCC3)CCC2,97*,x,71*,81*,x
Cc1oc(-c2ccc(Cl)cc2)nc1CS(=O)CC(=O)NCCCN1CCCC(C)C1 (stereo not drawn),2,-9,2,6,1
CCCCn1c(OC(=S)N(CC)CC)cc(C)nc1=S,24,x,-10,-2,x
CCC1C/C(=C\c2cccnc2)C(=O)/C(=C/c2cccnc2)C1 (stereo not drawn),52,92*,-394,45,91*
SMILES,NR5A2 inv ag,NCOA2 inhibitor,NCOA1 inh,NCOA3 inh,NR2F2 inh
Nc1ncc([N+](=O)[O-])c(N2CCCCCC2)n1,27,44,65*,54,18
CCCc1nc2c3ccccc3ccn2c1Cc1ccccc1,-115,-49,-99,-81,-54
c1ccc(-c2nnc(-c3ccccn3)nc2NC2CCCCC2)cc1,67,14,50,78*,-2
Cn1c(/C=C/c2ccc(Cl)cc2)c([N+](=O)[O-])c(=O)n(C)c1=O,29,29,29,62*,-6
COc1ccc(OC)c(Nc2c3ccccc3nc3ccccc23)c1,13,5,6,-7,16
CCOc1ccc(C(=O)CSCCC(=O)O)cc1,5,55*,13,23,56*
O=c1c(Cc2ccccc2)c(O)ccn1Cc1ccc2c(c1)OCO2,5,-31,-2,10,-5
C=CCn1c(C)cc(C(=O)COC(=O)c2ccc(N)c([N+](=O)[O-])c2)c1C,-139,-39,-102,-70,-40
CC(=O)/C(N=Nc1ccc2c(c1)OCO2)=C(\C)O,-16,-33,-35,-48,-14
